# Measured values as given in PubChem BioAssay (NCI).
# Compounds without any hit were thinned out: in the full panel of roughly 79,000, 15% have a hit. Unmarked numbers belong to inactive results. Active and inactive are the calls of the source. Cut-off read from the data, not from the text of the source: active = growth inhibition above about 70%; inactive = the rest.
# What was measured:
# [1] = NCI Yeast Anticancer Drug Screen. Data for the rad50 strain (AID 155);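 note: 0% = growth of vehicle-only cultures of the same strain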; details: S. cerevisiae rad50 strain growth inhibition, stronger effect = higher value
# In short: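 Inhibition values express reduced yeast growth in compound-treated cultures relative to vehicle-treated controls.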
# [2] = NCI Yeast Anticancer Drug Screen. Data for the mec2-1 strain (AID 157); details: S. cerevisiae mec2-1 strain, stronger effect = higher value
# In short: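 Growth inhibition is read against vehicle-treated controls after compound exposure of the mec2-1 yeast strain, which is defective in DNA damage repair or cell cycle control.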
# [3] = NCI Yeast Anticancer Drug Screen. Data for the sgs1 mgt1 strain (AID 161);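 note: 0% = growth of cultures given vehicle only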; details: S. cerevisiae sgs1 mgt1 strain, stronger effect = higher value
# In short: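 Compounds are added to genetically altered yeast, and growth is compared with cultures given vehicle alone to give percent inhibition.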
# [4] = NCI Yeast Anticancer Drug Screen. Data for the cln2 rad14 strain (AID 165);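 note: 0% = growth equal to vehicle treated cultures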; details: S. cerevisiae cln2 rad14 strain, stronger effect = higher value
# In short: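 Growth inhibition, relative to vehicle-treated controls, is the read-out. The test organism is a yeast strain with defined genetic alterations, cln2 rad14.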
# [5] = NCI Yeast Anticancer Drug Screen. Data for the bub3 strain (AID 167); details: S. cerevisiae bub3 mutant strain, stronger effect = higher value
# In short: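 Steps: expose the mutant yeast strain to compound; grow alongside vehicle-treated cultures; measure growth; express inhibition against the vehicle cultures.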
# [6] = NCI Yeast Anticancer Drug Screen. Data for the mlh1 rad18 strain (AID 175); details: S. cerevisiae mlh1 rad18 strain growth inhibition, stronger effect = higher value
# In short: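 Cells of a genetically altered yeast strain, deficient in DNA damage repair, were treated with compound. Their growth was then compared with that of vehicle-treated cultures to give inhibition.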
# [7] = at 5.0 µM (retest, dose inferred, filed as 0.5)
# [8] = at 50.0 µM (retest, dose inferred, filed as 5.0)
Structure (SMILES),"growth inhibition [1, 7]","growth inhibition [1, 8]",growth inhibition ([1]; at 50.0 µM),"growth inhibition [2, 7]","growth inhibition [2, 8]",growth inhibition ([2]; at 50.0 µM),"growth inhibition [3, 7]","growth inhibition [3, 8]",growth inhibition ([3]; at 50.0 µM),"growth inhibition [4, 7]","growth inhibition [4, 8]",growth inhibition ([4]; at 50.0 µM),"growth inhibition [5, 7]","growth inhibition [5, 8]",growth inhibition ([5]; at 50.0 µM),"growth inhibition [6, 7]","growth inhibition [6, 8]",growth inhibition ([6]; at 50.0 µM)
CCc1n[nH]c(CC)c1CCCCCCOc1ccc(OC)cc1Cl,-8%,60%,83.8% (active),-15%,77% (active),92.4% (active),-3%,73% (active),92.2% (active),-28%,76% (active),89.7% (active),-8%,83% (active),89.2% (active),-11%,73% (active),93.7% (active)
CCCCCCCCC/C=C1\CCC(CN(C)C)C1=O (configuration not stated),-26%,88% (active),89.4% (active),-36%,98% (active),93% (active),-28%,91% (active),90.8% (active),-6%,96% (active),89.6% (active),-24%,97% (active),89.5% (active),-27%,97% (active),88.8% (active)
CC1CCCC(CCN(C)CCC2CCCCC2)CC1 (configuration not stated),21%,98% (active),99.3% (active),9%,99% (active),99.2% (active),35%,99% (active),99.4% (active),21%,97% (active),99.1% (active),7%,79% (active),99% (active),45%,98% (active),99.1% (active)
COc1ccc(CN2CCCN(Cc3ccc(OC)cc3OC)C2c2cc(Br)ccc2O)c(OC)c1,31%,98% (active),99% (active),18%,100% (active),95.2% (active),27%,99% (active),99.2% (active),12%,94% (active),57.2%,15%,98% (active),27.9%,63%,99% (active),98.7% (active)
O=C1Nc2c(ccc(Cl)c2I)C1=O,-28%,97% (active),92.2% (active),-3%,99% (active),94.3% (active),-13%,70% (active),92.3% (active),9%,98% (active),91.2% (active),-5%,98% (active),91.6% (active),-27%,99% (active),91.7% (active)
CC(=O)Oc1c(O)c2ccccc2c2ccccc12,6%,93% (active),99.5% (active),-5%,97% (active),99.2% (active),2%,83% (active),99.3% (active),-11%,95% (active),97.5% (active),5%,96% (active),99.5% (active),-4%,92% (active),98.9% (active)
NC(=S)N/N=C\C12CC3CC(CC(C3)C1)C2,57%,98% (active),97.4% (active),73% (active),97% (active),93.7% (active),70% (active),98% (active),92.8% (active),25%,97% (active),71.5% (active),62%,98% (active),95.6% (active),77% (active),99% (active),96.5% (active)
C[N+](C)([O-])CCC=C1c2ccccc2CCc2ccccc21,10%,46%,62.5%,12%,9%,28.4%,-2%,33%,7.75%,-20%,21%,12.5%,3%,33%,73.5% (active),4%,33%,33.5%
c1ccc([P+](c2ccccc2)(c2ccccc2)C2CCCCO2)cc1 (configuration not stated),17%,74% (active),67.8%,-4%,83% (active),83.2% (active),4%,69%,35.1%,-2%,77% (active),49.5%,5%,77% (active),54%,1%,61%,81.1% (active)
CC1OC(C)C(O)C2=C1C(=O)c1ccccc1C2=O (configuration not stated),-4%,95% (active),91.9% (active),-29%,77% (active),86.3% (active),14%,94% (active),91.8% (active),2%,55%,60.4%,14%,87% (active),83.5% (active),23%,96% (active),87.8% (active)
CC(=O)O/N=C1/CCC2C3CC=C4CC(OC(C)=O)CCC4(C)C3CCC12C (configuration not stated),0%,69%,68.8%,16%,93% (active),71.5% (active),8%,89% (active),89.9% (active),-1%,87% (active),85% (active),-7%,74% (active),41.5%,34%,93% (active),77.1% (active)
CC(=O)NC1CCCCC1c1ccc(C2CCCCC2NC(C)=O)cc1 (configuration not stated),-8%,3%,-11.9%,-8%,9%,-9.3%,-4%,19%,5.3%,-69%,-6%,66.8%,-4%,1%,-2.45%,3%,3%,1.9%
Nc1ccc2c(SCCCCCCCCSc3c4ccccc4nc4cc(N)ccc34)c3ccccc3nc2c1,1%,74% (active),48.9%,1%,67%,9.15%,-2%,72% (active),22.9%,-4%,32%,33.2%,-3%,72% (active),-4.05%,2%,94% (active),32%
N#CC(Br)(C#N)Cc1ccccc1,1%,100% (active),98.8% (active),8%,100% (active),99.6% (active),-11%,90% (active),99.1% (active),-10%,99% (active),99.2% (active),9%,100% (active),99.5% (active),-10%,100% (active),99.3% (active)
Cc1cccc(NC(=O)c2cc3cc(N=Nc4ccccc4Cl)ccc3oc2=O)c1,6%,6%,78.5% (active),-2%,-2%,70% (active),22%,22%,75.4% (active),3%,3%,35%,6%,6%,78.3% (active),7%,7%,70.7% (active)
c1ccc(CCCCc2ccncc2)cc1,1%,28%,87.3% (active),1%,13%,46.2%,0%,47%,94% (active),5%,11%,63.6%,24%,81% (active),93.5% (active),-3%,18%,88.5% (active)
O=C(O)/C(=C\c1ccc(O)cc1)c1cccc2ccccc12,31%,18%,45.3%,-2%,36%,37.6%,-2%,12%,5.5%,3%,27%,76.2% (active),-21%,22%,61.5%,-4%,49%,48%
COc1cc2c(c(OC)c1OC)-c1ccc(=O)c(OC)cc1[C@@H](N)CC2,25%,22%,-5.6%,22%,16%,-26.4%,22%,21%,-12.5%,24%,32%,-15.4%,25%,19%,-5.1%,29%,26%,-49.5%
OC(c1ccc(Cl)cc1)c1ccc(Cl)cc1,-7%,100% (active),79% (active),-11%,100% (active),98.2% (active),-7%,100% (active),75.2% (active),-17%,100% (active),85.3% (active),-11%,100% (active),98.8% (active),-6%,99% (active),85.2% (active)
